Assay results reported in PubChem BioAssay (NCATS).
Inconclusive results are not listed. Entries that show only a call come without a potency. Activity calls are given as the source filed them. Calls come from the whole dose curve; as a rule, active = well fitted curve in the direction sought with a large enough effect; inconclusive = small, poorly fitted or top-dose-only effect, or another doubt; inactive = no such curve, though single readings can be large; an effect the other way counts as inactive or inconclusive.

Key:
[1] = qHTS assay to identify small molecule inhibitors of chordoma cells - UCH-1 (AID 1259355); settings: UCH-1 chordoma viability, CellTiter-Glo, 48 h, combination, with auranofin plus four topoisomerase inhibitors; series mostly up to 46.1 µM; note: nearly all actives have a fitted effect of over 55% in size
Summary of the method: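 Screening used approved and investigational drugs in 15-point titration against 800 seeded cells per well. A fixed combination of auranofin with camptothecin, doxorubicin, rubitecan and topotecan followed compound addition, and growth was scored by CellTiter-Glo after 48hr.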

[2] = qHTS assay to identify small molecule inhibitors of chordoma cells - UCH-2 (AID 1259356); settings: UCH-2 chordoma viability, CellTiter-Glo ATP luminescence, 48 h; series mostly up to 46.1 µM
[3] = P-glycoprotein substrates identified in KB-8-5-11 adenocarcinoma cell line, qHTS therapeutic library screen (AID 1346987); settings: KB-8-5-11 (P-gp overexpressing) viability, CellTiter-Glo, 72 h; series mostly up to 44.5 µM; note: nearly all actives have a fitted effect of over 65% in size; note: potency is the fitted concentration of half-maximal effect
Summary of the method: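 Compounds are pinned in dose-response onto KB-8-5-11 cells (500 cells/well, colchicine-free medium) and left 72 h at 37 degree C. CellTiter-Glo luminescence then yields AC50 values.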

Compound	Potency [1]	Potency [2]	Potency [3]
S=C=Nc1ccc(N=C=S)cc1	inactive	inactive	inactive
CNC(=O)c1c(I)c(C(=O)NCC(=O)Nc2c(I)c(C(=O)O)c(I)c(C(=O)NCCO)c2I)c(I)c(N(C)C(C)=O)c1I	inactive	inactive	inactive
O=C(Cc1cccs1)N[C@@H]1C(=O)N2C(C(=O)[O-])=C(C[n+]3ccccc3)CS[C@H]12	inactive	inactive	inactive
C[C@@](Cc1ccc(O)c(O)c1)(NN)C(=O)O	inactive	inactive	inactive
Cc1ncc(C[n+]2csc(CCO)c2C)c(N)n1	inactive	inactive	inactive
CCCCCCCCCCCCCCCC(=O)OC[C@@H](O)[C@H]1OC[C@H](O)[C@H]1O	inactive	inactive	inactive
H-RKDVY-OH	inactive	inactive	inactive
NCCCC[C@H](N)C(=O)O	inactive	inactive	inactive
O=C(O)c1cc(N=Nc2ccc(O)c(C(=O)O)c2)ccc1O	inactive	inactive	inactive
CC(=O)Nc1c(I)c(C(=O)O)c(I)c(N(C)C(C)=O)c1I	inactive	inactive	inactive
C[N+]1(C)[C@@H]2CC(OC(=O)C(O)(c3cccs3)c3cccs3)C[C@H]1[C@@H]1O[C@@H]12 (some centres not stated)	inactive	inactive	inactive
CC(O)[C@H]1CC[C@H]2[C@@H]3CC[C@@H]4C[C@@H](O)CC[C@]4(C)[C@H]3CC[C@]12C (some centres not stated)	inactive	inactive	6.51 µM (active)
CCCc1ccc(C(=O)O)cc1	inactive	inactive	inactive
C=CCN1CCCC1CNC(=O)c1cc(S(N)(=O)=O)cc(OC)c1OC (configuration not stated)	inactive	inactive	inactive
